Results published in publication PMC7862700, “An all-to-all approach to the identification of sequence-specific readers for epigenetic DNA modifications on cytosine”.

Experiments:
Test in all cases: DAPPL (digital affinity profiling via proximity ligation, sequencing); 10 mM Tris-HCl pH 7.5, 50 mM NaCl, 1 mM DTT, 4% glycerol, room temperature, 30 min; GST-TFs on glutathione beads, 16-mer random dsDNA library, 0.1% formaldehyde crosslink after washing; high values mean tight binding
FEV = molecular target: T1, FEV (Homo sapiens, UniProt Q99581 1-238); details: protein: recombinant; tags: N-terminal GST; dsDNA, one strand shown
T1 sequence: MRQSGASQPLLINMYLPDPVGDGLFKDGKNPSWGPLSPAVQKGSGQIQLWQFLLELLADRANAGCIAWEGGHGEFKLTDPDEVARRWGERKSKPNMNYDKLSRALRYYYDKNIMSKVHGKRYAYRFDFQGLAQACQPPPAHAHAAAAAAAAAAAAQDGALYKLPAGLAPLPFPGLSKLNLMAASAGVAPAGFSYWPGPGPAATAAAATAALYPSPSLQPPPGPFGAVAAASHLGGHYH
Procedure, shortened: (§1)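 In yeast, human transcription factors were expressed with a GST fusion, then pulled down on glutathione beads and given DNA barcodes. Pooled with a tag-only sample, they were exposed to 200 nmole of a 16-mer random double-stranded DNA library (Tris/NaCl/DTT/glycerol buffer, room temperature, 30 min), washed, crosslinked with 0.1% formaldehyde, proximity-ligated using BsaI/T4 ligase for 1 h at 37 °C, PCR-amplified and read on an Illumina NextSeq500. Each hexamer's frequency of reads for a factor, divided by the matching frequency for the tag-only sample, gives the binding signal.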

ETV5 = ETV5 (Homo sapiens, UniProt P41161 1-510); details: protein: recombinant; tags: N-terminal GST; dsDNA, one strand shown
Procedure, shortened: as §1

HSF1 = HSF1 (Homo sapiens, UniProt Q00613 1-529); details: protein: recombinant; tags: N-terminal GST; chain copies: 3; dsDNA, one strand shown
Procedure, shortened: as §1

SPIC = molecular target: T2, SPIC (Homo sapiens, UniProt Q8N5J4 1-248); details: protein: recombinant; tags: N-terminal GST; dsDNA, one strand shown
T2 sequence: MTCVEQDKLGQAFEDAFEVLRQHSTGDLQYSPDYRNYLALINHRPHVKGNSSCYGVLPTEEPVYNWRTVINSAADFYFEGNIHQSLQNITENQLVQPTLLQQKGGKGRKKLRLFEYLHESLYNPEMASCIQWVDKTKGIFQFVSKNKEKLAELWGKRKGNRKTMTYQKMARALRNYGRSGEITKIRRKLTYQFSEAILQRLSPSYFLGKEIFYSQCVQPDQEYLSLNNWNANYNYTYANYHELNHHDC
Procedure, shortened: as §1

ELF4 = ELF4 (Homo sapiens, UniProt Q99607 1-663); details: protein: recombinant; tags: N-terminal GST; dsDNA, one strand shown
Procedure, shortened: as §1

ELK4 = molecular target: T3, ELK4 (Homo sapiens, UniProt P28324-2 1-405); details: protein: recombinant; tags: N-terminal GST; dsDNA, one strand shown
T3 sequence: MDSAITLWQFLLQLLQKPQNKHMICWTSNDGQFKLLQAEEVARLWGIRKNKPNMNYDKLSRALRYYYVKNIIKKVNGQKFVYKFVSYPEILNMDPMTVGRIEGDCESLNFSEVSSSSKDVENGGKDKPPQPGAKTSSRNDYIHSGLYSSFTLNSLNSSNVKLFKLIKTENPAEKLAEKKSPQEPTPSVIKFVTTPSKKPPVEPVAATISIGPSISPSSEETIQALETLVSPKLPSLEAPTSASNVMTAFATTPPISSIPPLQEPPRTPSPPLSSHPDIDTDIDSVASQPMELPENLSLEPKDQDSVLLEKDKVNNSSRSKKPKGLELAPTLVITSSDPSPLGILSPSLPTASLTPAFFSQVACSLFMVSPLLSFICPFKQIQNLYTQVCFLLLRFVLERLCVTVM
Procedure, shortened: as §1

ELF3 = molecular target: T4, ELF3 (Homo sapiens, UniProt P78545 1-371); details: protein: recombinant; tags: N-terminal GST; dsDNA, one strand shown
T4 sequence: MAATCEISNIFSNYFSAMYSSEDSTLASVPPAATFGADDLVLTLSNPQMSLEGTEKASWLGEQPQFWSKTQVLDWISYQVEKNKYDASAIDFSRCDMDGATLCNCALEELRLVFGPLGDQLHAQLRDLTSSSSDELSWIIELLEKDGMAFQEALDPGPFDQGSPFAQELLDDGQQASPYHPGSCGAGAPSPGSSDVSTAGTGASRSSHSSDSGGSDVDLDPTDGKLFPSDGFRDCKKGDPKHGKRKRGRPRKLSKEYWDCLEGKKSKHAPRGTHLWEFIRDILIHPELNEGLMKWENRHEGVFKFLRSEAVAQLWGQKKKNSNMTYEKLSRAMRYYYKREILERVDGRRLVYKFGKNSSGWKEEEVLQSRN
Procedure, shortened: as §1

CRX = CRX (Homo sapiens, UniProt O43186 1-299); details: protein: recombinant; tags: N-terminal GST; dsDNA, one strand shown
Procedure, shortened: as §1

ETV1 = ETV1 (Homo sapiens, UniProt P50549 1-477); details: protein: recombinant; tags: N-terminal GST; dsDNA, one strand shown
Procedure, shortened: as §1

ETV2 = molecular target: T5, ETV2 (Homo sapiens, UniProt O00321 1-342); details: protein: recombinant; tags: N-terminal GST; dsDNA, one strand shown
T5 sequence: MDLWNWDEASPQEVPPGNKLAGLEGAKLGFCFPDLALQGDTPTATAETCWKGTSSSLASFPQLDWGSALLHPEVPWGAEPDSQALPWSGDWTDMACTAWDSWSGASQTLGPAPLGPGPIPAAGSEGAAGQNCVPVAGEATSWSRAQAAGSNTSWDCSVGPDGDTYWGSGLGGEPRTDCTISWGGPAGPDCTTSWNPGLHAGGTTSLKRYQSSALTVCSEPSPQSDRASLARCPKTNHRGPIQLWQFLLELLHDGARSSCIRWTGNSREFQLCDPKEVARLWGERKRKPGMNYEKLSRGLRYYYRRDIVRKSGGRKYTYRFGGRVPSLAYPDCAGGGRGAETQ
Procedure, shortened: as §1

ELF4, sequence (Q99607 whole entry): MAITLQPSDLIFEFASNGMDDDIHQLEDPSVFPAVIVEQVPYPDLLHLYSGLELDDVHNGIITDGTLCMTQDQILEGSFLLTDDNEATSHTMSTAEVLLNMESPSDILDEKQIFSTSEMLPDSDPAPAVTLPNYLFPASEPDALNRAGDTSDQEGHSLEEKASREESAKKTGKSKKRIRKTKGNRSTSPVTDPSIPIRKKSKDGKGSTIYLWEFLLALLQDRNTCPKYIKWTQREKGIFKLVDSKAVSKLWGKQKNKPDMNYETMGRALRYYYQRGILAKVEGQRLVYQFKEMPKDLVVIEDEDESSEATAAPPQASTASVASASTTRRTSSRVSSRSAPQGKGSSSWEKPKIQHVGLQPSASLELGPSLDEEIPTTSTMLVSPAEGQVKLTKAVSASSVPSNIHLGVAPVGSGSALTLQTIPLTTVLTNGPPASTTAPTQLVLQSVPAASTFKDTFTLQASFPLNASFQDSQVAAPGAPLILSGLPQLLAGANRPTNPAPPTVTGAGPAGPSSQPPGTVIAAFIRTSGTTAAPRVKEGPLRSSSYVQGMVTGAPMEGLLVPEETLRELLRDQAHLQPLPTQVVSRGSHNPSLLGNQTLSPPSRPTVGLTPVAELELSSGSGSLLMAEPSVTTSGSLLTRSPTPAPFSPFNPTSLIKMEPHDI
CRX, sequence (O43186 whole entry): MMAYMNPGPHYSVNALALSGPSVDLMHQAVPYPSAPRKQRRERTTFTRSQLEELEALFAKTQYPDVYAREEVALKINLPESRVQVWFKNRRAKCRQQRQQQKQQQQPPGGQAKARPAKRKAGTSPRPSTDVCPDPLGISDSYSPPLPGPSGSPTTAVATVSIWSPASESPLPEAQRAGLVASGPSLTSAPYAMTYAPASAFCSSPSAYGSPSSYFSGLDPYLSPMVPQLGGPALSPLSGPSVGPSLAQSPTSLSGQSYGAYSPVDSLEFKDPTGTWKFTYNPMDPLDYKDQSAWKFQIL
HSF1, sequence (Q00613 whole entry): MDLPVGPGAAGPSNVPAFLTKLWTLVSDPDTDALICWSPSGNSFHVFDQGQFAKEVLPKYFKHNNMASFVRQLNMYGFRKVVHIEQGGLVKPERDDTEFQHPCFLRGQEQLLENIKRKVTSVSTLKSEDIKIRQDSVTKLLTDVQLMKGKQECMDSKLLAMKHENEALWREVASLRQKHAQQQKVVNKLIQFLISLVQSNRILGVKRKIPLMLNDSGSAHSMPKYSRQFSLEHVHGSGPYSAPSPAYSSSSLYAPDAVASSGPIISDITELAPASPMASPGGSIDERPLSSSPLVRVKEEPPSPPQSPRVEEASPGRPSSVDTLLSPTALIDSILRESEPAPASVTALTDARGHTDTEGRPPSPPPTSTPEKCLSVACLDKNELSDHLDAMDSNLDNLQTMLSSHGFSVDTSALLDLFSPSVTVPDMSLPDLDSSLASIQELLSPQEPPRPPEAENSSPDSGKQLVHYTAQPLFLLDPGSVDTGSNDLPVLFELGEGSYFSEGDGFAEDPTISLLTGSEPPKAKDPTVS
ETV5, sequence (P41161 whole entry): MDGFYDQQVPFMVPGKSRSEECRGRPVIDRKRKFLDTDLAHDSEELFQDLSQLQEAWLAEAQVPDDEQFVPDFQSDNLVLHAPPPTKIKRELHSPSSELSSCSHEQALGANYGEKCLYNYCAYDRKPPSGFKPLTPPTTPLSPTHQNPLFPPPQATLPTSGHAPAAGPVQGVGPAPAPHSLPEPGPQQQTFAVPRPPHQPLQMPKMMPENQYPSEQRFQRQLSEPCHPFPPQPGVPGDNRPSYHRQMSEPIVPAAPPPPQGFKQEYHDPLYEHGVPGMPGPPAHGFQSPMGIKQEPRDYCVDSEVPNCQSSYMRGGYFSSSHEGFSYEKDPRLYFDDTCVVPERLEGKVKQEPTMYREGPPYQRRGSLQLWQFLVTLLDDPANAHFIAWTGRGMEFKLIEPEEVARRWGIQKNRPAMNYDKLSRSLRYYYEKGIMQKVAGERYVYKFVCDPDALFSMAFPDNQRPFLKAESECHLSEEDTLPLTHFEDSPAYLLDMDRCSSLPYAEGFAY
ETV1, sequence (P50549 whole entry): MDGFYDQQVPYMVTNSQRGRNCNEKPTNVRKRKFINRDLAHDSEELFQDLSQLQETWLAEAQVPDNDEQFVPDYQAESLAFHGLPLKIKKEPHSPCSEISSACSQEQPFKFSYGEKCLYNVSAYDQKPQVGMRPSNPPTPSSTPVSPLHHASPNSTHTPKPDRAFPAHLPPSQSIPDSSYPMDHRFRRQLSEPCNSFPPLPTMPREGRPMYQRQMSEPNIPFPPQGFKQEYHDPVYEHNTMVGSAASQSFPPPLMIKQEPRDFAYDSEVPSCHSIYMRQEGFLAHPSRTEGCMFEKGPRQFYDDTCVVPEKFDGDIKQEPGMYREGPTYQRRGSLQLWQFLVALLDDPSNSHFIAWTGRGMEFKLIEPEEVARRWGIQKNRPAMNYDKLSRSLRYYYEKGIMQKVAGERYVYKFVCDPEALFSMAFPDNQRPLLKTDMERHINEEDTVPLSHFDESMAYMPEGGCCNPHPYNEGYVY

Sequence | binding signal (FEV) | binding signal (ETV5) | binding signal (HSF1) | binding signal (SPIC) | binding signal (ELF4) | binding signal (ELK4) | binding signal (ELF3) | binding signal (CRX) | binding signal (ETV1) | binding signal (ETV2)
AGTTCT | 1.1 fold enrichment (6-mer frequency, TF over GST control) | 1.12 fold enrichment (6-mer frequency, TF over GST control) | 1.92 fold enrichment (6-mer frequency, TF over GST control) | 1.1 fold enrichment (6-mer frequency, TF over GST control) | 1.13 fold enrichment (6-mer frequency, TF over GST control) | 1.2 fold enrichment (6-mer frequency, TF over GST control) | 1.17 fold enrichment (6-mer frequency, TF over GST control) | 1.19 fold enrichment (6-mer frequency, TF over GST control) | 1.03 fold enrichment (6-mer frequency, TF over GST control) | –
AAAGCC | 1.03 fold enrichment (6-mer frequency, TF over GST control) | 1.02 fold enrichment (6-mer frequency, TF over GST control) | 1.14 fold enrichment (6-mer frequency, TF over GST control) | 1.14 fold enrichment (6-mer frequency, TF over GST control) | – | 1.02 fold enrichment (6-mer frequency, TF over GST control) | 1.01 fold enrichment (6-mer frequency, TF over GST control) | 1.42 fold enrichment (6-mer frequency, TF over GST control) | 1.03 fold enrichment (6-mer frequency, TF over GST control) | –
CAAGTA | 1.04 fold enrichment (6-mer frequency, TF over GST control) | 1.11 fold enrichment (6-mer frequency, TF over GST control) | 1.02 fold enrichment (6-mer frequency, TF over GST control) | 1.09 fold enrichment (6-mer frequency, TF over GST control) | 1.16 fold enrichment (6-mer frequency, TF over GST control) | – | 1.28 fold enrichment (6-mer frequency, TF over GST control) | 1.08 fold enrichment (6-mer frequency, TF over GST control) | 1.03 fold enrichment (6-mer frequency, TF over GST control) | –
ATAAGC | 1.02 fold enrichment (6-mer frequency, TF over GST control) | 1.11 fold enrichment (6-mer frequency, TF over GST control) | 1.67 fold enrichment (6-mer frequency, TF over GST control) | 1.08 fold enrichment (6-mer frequency, TF over GST control) | 1.11 fold enrichment (6-mer frequency, TF over GST control) | – | 1.12 fold enrichment (6-mer frequency, TF over GST control) | 2.4 fold enrichment (6-mer frequency, TF over GST control) | 1.11 fold enrichment (6-mer frequency, TF over GST control) | 1.07 fold enrichment (6-mer frequency, TF over GST control)
AACGTC | 1.06 fold enrichment (6-mer frequency, TF over GST control) | 1.04 fold enrichment (6-mer frequency, TF over GST control) | 1.01 fold enrichment (6-mer frequency, TF over GST control) | 1.13 fold enrichment (6-mer frequency, TF over GST control) | 1.09 fold enrichment (6-mer frequency, TF over GST control) | – | 1.13 fold enrichment (6-mer frequency, TF over GST control) | – | 1.11 fold enrichment (6-mer frequency, TF over GST control) | –
ATCAAT | 1.05 fold enrichment (6-mer frequency, TF over GST control) | 1.1 fold enrichment (6-mer frequency, TF over GST control) | 1.14 fold enrichment (6-mer frequency, TF over GST control) | 1.06 fold enrichment (6-mer frequency, TF over GST control) | 1.1 fold enrichment (6-mer frequency, TF over GST control) | – | 1.12 fold enrichment (6-mer frequency, TF over GST control) | 1.32 fold enrichment (6-mer frequency, TF over GST control) | 1.06 fold enrichment (6-mer frequency, TF over GST control) | 1.16 fold enrichment (6-mer frequency, TF over GST control)
TAGTCT | – | 1.01 fold enrichment (6-mer frequency, TF over GST control) | 1.4 fold enrichment (6-mer frequency, TF over GST control) | 1.05 fold enrichment (6-mer frequency, TF over GST control) | 1.03 fold enrichment (6-mer frequency, TF over GST control) | – | 1.14 fold enrichment (6-mer frequency, TF over GST control) | 1.4 fold enrichment (6-mer frequency, TF over GST control) | 1.01 fold enrichment (6-mer frequency, TF over GST control) | –
AACGTA | – | 1.04 fold enrichment (6-mer frequency, TF over GST control) | 1.03 fold enrichment (6-mer frequency, TF over GST control) | 1.02 fold enrichment (6-mer frequency, TF over GST control) | 1.03 fold enrichment (6-mer frequency, TF over GST control) | – | 1.01 fold enrichment (6-mer frequency, TF over GST control) | – | 1.06 fold enrichment (6-mer frequency, TF over GST control) | 1.01 fold enrichment (6-mer frequency, TF over GST control)
CAAATT | 1.14 fold enrichment (6-mer frequency, TF over GST control) | 1.2 fold enrichment (6-mer frequency, TF over GST control) | 1.17 fold enrichment (6-mer frequency, TF over GST control) | 1.16 fold enrichment (6-mer frequency, TF over GST control) | 1.07 fold enrichment (6-mer frequency, TF over GST control) | – | 1.17 fold enrichment (6-mer frequency, TF over GST control) | 1.12 fold enrichment (6-mer frequency, TF over GST control) | 1.18 fold enrichment (6-mer frequency, TF over GST control) | 1.09 fold enrichment (6-mer frequency, TF over GST control)
AAGGCT | 1.05 fold enrichment (6-mer frequency, TF over GST control) | 1.01 fold enrichment (6-mer frequency, TF over GST control) | 1.1 fold enrichment (6-mer frequency, TF over GST control) | 1.06 fold enrichment (6-mer frequency, TF over GST control) | – | 1 fold enrichment (6-mer frequency, TF over GST control) | 1.02 fold enrichment (6-mer frequency, TF over GST control) | 1.43 fold enrichment (6-mer frequency, TF over GST control) | – | 1.15 fold enrichment (6-mer frequency, TF over GST control)
ACGATC | 1.07 fold enrichment (6-mer frequency, TF over GST control) | 1.06 fold enrichment (6-mer frequency, TF over GST control) | 1.15 fold enrichment (6-mer frequency, TF over GST control) | 1.02 fold enrichment (6-mer frequency, TF over GST control) | 1.08 fold enrichment (6-mer frequency, TF over GST control) | – | 1.04 fold enrichment (6-mer frequency, TF over GST control) | 1.14 fold enrichment (6-mer frequency, TF over GST control) | 1.05 fold enrichment (6-mer frequency, TF over GST control) | 1.09 fold enrichment (6-mer frequency, TF over GST control)
ATCGTC | 1.02 fold enrichment (6-mer frequency, TF over GST control) | 1.06 fold enrichment (6-mer frequency, TF over GST control) | 1.06 fold enrichment (6-mer frequency, TF over GST control) | 1.06 fold enrichment (6-mer frequency, TF over GST control) | 1.07 fold enrichment (6-mer frequency, TF over GST control) | – | – | 1.09 fold enrichment (6-mer frequency, TF over GST control) | 1.14 fold enrichment (6-mer frequency, TF over GST control) | 1.02 fold enrichment (6-mer frequency, TF over GST control)
GCTCTG | 1.25 fold enrichment (6-mer frequency, TF over GST control) | 1.15 fold enrichment (6-mer frequency, TF over GST control) | 1.08 fold enrichment (6-mer frequency, TF over GST control) | 1.18 fold enrichment (6-mer frequency, TF over GST control) | 1.17 fold enrichment (6-mer frequency, TF over GST control) | – | 1.04 fold enrichment (6-mer frequency, TF over GST control) | – | 1.28 fold enrichment (6-mer frequency, TF over GST control) | 1 fold enrichment (6-mer frequency, TF over GST control)
TGGATT | – | 1.06 fold enrichment (6-mer frequency, TF over GST control) | 1.85 fold enrichment (6-mer frequency, TF over GST control) | 1.07 fold enrichment (6-mer frequency, TF over GST control) | – | 1.11 fold enrichment (6-mer frequency, TF over GST control) | – | 2.46 fold enrichment (6-mer frequency, TF over GST control) | – | –
CACAAA | 1.09 fold enrichment (6-mer frequency, TF over GST control) | 1.11 fold enrichment (6-mer frequency, TF over GST control) | 1.02 fold enrichment (6-mer frequency, TF over GST control) | 1.07 fold enrichment (6-mer frequency, TF over GST control) | 1.11 fold enrichment (6-mer frequency, TF over GST control) | – | 1.1 fold enrichment (6-mer frequency, TF over GST control) | – | 1.03 fold enrichment (6-mer frequency, TF over GST control) | 1.09 fold enrichment (6-mer frequency, TF over GST control)
TTTAGT | – | 1.04 fold enrichment (6-mer frequency, TF over GST control) | 1.2 fold enrichment (6-mer frequency, TF over GST control) | 1.15 fold enrichment (6-mer frequency, TF over GST control) | 1.04 fold enrichment (6-mer frequency, TF over GST control) | – | 1.04 fold enrichment (6-mer frequency, TF over GST control) | 1.55 fold enrichment (6-mer frequency, TF over GST control) | – | 1.23 fold enrichment (6-mer frequency, TF over GST control)
